Bioassay records (PubChem)
This is a sample that favours compounds with a hit; in the whole collection about 1.8% have one here.
GALR2 agonist = activates the human galanin receptor 2; O43603; GALR2-expressing cells, agonist activation read-out; activation, % (test concentration not listed); 140,000 tested, 0.48% active; in the data active = activation above about 5%, passing the limit was not always enough
Target sequence (O43603 whole entry, looked up): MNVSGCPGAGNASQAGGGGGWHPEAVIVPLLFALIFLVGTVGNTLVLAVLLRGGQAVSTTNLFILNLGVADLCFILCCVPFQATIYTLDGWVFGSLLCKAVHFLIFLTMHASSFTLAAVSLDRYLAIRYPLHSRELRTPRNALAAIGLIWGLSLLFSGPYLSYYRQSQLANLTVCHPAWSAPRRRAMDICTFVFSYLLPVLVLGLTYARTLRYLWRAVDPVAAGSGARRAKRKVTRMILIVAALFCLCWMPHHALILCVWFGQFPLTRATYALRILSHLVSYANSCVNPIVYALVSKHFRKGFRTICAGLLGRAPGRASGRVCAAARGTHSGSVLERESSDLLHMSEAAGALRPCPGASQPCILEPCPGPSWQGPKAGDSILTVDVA
MRP-1 activ = activates MRP-1; H69AR cells + doxorubicin, viability rescue, CellTiter-Glo; viability increase, % at 10 µM; 140,000 tested, 0.61% active; AID 799;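 active = viability gain under doxorubicin at or above a set limit, the compound median plus 3 SD, cut at about 4.7% in these data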;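 also: MRP-1 overexpressing cells given doxorubicin 25 µM after compound pretreatment; 18-22 h compound pretreatment then 72 h with doxorubicin before readout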
MRP resist rev = reverses drug resistance mediated by MRP. H69AR cells + 2 uM doxorubicin, CellTiter-Glo, 72 h. differential viability (reversal), % at 10 µM. 85,000 tested, 0.04% active. AID 602;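 active = viability drop by adding the cancer drug above about 55%, with treated viability meeting a 40% cutoff, limit read from the data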;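 also: larger differential means the compound sensitizes cells more to doxorubicin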
GALR2 blocker = antagonists of human galanin receptor 2 (GALR2); GALR2-expressing cells, antagonist mode; 140,000 tested, 0.39% active; inhibition, % at 4 µM; in the data active = inhibition above about 27%;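 also: cells stimulated with galanin 1-16 at roughly its EC80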
S1P2 agonist = activates the human S1P2 receptor | AID 729 | activation, % at 4.5 µM | S1P2-expressing cell line, agonist reporter read-out | 97,000 tested, 0.46% active; in the data active = activation above about 16%
S1P2 blocker = S1P2 (human) receptor antagonism; AID 736; 97,000 tested, 0.21% active; O95136; cell-based S1P2 antagonist assay, inhibition at 5 uM; inhibition, % at 5 µM; in the data active = inhibition above about 45%;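 also: CRE beta-lactamase reporter cells expressing human S1P2 stimulated with S1P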
GALR2 agon conf = confirmation of human galanin receptor 2 (GALR2) agonists; shares compounds with GALR2 agonist; GALR2-expressing cells, agonist activation; activation, % at 5.6 µM; 460 tested, 10% active; in the data active = activation above about 8.4%
BLA activ ctr = activates beta-lactamase reporter in GALR2 agonist counterscreen; shares compounds with GALR2 agonist; CHO NFAT-bla reporter, beta-lactamase FRET activation; activation, % at 5.6 µM; 460 tested, 10% active;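 active = activation above the screen-wide mean activation plus 3 SD, cut at about 8% in these data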
Of the large screens only hits and unclear results are named; the others gave an inactive call (follow-up assays come after a bar, where shown).

COc1ccccc1OCCn1cc(/C=C(\C#N)C(=O)NCc2ccco2)c2ccccc21	none (no result: MRP resist rev, S1P2 agonist, S1P2 blocker)
CC1(C)CC(=O)C=C(Nc2ccc(S(N)(=O)=O)cc2)C1	GALR2 agonist 40.9 | GALR2 agon conf inactive | BLA activ ctr inactive
COc1cccc(/C=N/NC(=O)CCc2c(C)n[nH]c2C)c1	GALR2 agonist 14.1 | GALR2 agon conf inactive | BLA activ ctr inactive
CC1CN(Cc2cc(=O)[nH]c(C(C)C)n2)CC(C)O1 (stereo not given)	GALR2 agonist 45.7 (no result: MRP resist rev) | GALR2 agon conf inactive | BLA activ ctr inactive
Cc1cccc(NC(=O)/C(C#N)=C/c2cn(CC(=O)NCc3ccco3)c3ccccc23)c1	GALR2 agonist 30.6 (no result: MRP resist rev, S1P2 agonist, S1P2 blocker) | GALR2 agon conf 13.6 | BLA activ ctr 13.4
CCOC(=O)c1cc2c(=O)n3ccccc3nc2n(Cc2ccccc2)c1=N	none
CCOc1ccc(/C=N/NC(=O)c2c(C)n(C)c3ccc(OC)cc23)cc1	none (no result: MRP resist rev, S1P2 agonist, S1P2 blocker)
O=C(NOC(=O)c1ccccc1Cl)c1cccs1	none
Cc1cc(C)cc(N2CC34C=CC(O3)C(C(=O)OCC(=O)NCc3ccco3)C4C2=O)c1 (stereo not given)	none
O=S(=O)(Nc1cc2nc3ccccc3nc2n1Cc1ccccc1)c1ccc(Cl)cc1	GALR2 agonist 13.6 (no result: MRP resist rev, S1P2 agonist, S1P2 blocker) | GALR2 agon conf inactive | BLA activ ctr inactive
CCOc1cc(/C=C2/C(=O)N(c3ccccc3)N=C2C)ccc1OC(=O)c1ccco1	GALR2 agonist 136.0 (no result: MRP resist rev) | GALR2 agon conf inactive | BLA activ ctr inactive
Cc1ccc(OCc2nc(-c3ccccn3)n[nH]2)cc1	GALR2 agonist 72.6 | GALR2 agon conf inactive | BLA activ ctr inactive
O=C(CN1C(=O)/C(=C/c2cccc(Br)c2)SC1=S)N1CCCC1	none (no result: MRP resist rev, S1P2 agonist, S1P2 blocker)
CCOC(=O)/C(=N/Nc1ccccc1)c1csc(Nc2ccccc2)n1	GALR2 agonist 55.9 | GALR2 agon conf inactive | BLA activ ctr inactive
Nc1c(C(=O)NCc2ccccc2)nnn1Cc1ccccc1	none
COc1cccc(Cn2nnc(C(=O)NCCc3ccc(Cl)cc3)c2N)c1	none
Cc1cccc(C(=O)N=c2c(C#N)cc3c(=O)n4cccc(C)c4nc3n2Cc2ccco2)c1	none | GALR2 agon conf inactive | BLA activ ctr 8.3
CCCCNC(=O)c1ccc(Cn2c(=S)[nH]c3c([nH]c4ccc(OC)cc43)c2=O)cc1	GALR2 agonist 10.3 (no result: MRP resist rev, S1P2 agonist, S1P2 blocker) | GALR2 agon conf inactive | BLA activ ctr inactive
Cc1ccc(-c2c3c(=O)n(C)c(=O)n(C)c3cn2Cc2ccccc2)cc1	GALR2 agonist 71.0 | GALR2 agon conf inactive | BLA activ ctr inactive
Cc1[nH]nc(N=CC2=C(O)CC(C)(C)CC2=O)c1-c1ccccc1	GALR2 agonist 14.0 | GALR2 agon conf inactive | BLA activ ctr inactive
COc1ccc(C2CC3(CC(C)(C)NC(SC)=N3)Oc3cc(O)cc(C)c32)cc1 (stereo not given)	GALR2 agonist 19.0 (no result: MRP resist rev, S1P2 agonist, S1P2 blocker) | GALR2 agon conf 25.4 | BLA activ ctr 84.5
CCOc1ccc(NC(=S)NC(=O)c2c(Cl)c(C)nn2C)c([N+](=O)[O-])c1	GALR2 agonist 8.6 (no result: MRP resist rev, S1P2 agonist, S1P2 blocker) | GALR2 agon conf inactive | BLA activ ctr inactive
COc1ccccc1/C=N/NC(=O)CC(=O)NCc1cccnc1	none (no result: MRP resist rev, S1P2 agonist, S1P2 blocker)
Cc1ccc(N2C(=N)/C(=C3/Nc4ccccc4S3)C(c3ccccc3)C2=O)cc1 (stereo not given)	none (no result: MRP resist rev, S1P2 agonist, S1P2 blocker)
Oc1ccc(-c2nc3ccc4ccccc4c3c3c2CCC3)cc1O	none (no result: MRP resist rev, S1P2 agonist, S1P2 blocker)
Cc1cc(C)cc(NC(=O)C(OC(=O)c2sccc2C)c2ccccc2)c1 (stereo not given)	none (no result: MRP resist rev, S1P2 agonist, S1P2 blocker)
COc1ccc(OCCn2cc(/C=C(\C#N)C(=O)NCc3ccco3)c3ccccc32)cc1	GALR2 agonist 13.2 (no result: MRP resist rev, S1P2 agonist, S1P2 blocker) | GALR2 agon conf inactive | BLA activ ctr inactive
O=C(O)C(Cc1ccccc1)N1Cc2ccccc2C1=O (stereo not given)	none | GALR2 agon conf inactive | BLA activ ctr inactive
Cc1cccc(CC(Cc2nc3ccccc3[nH]2)c2nc3ccccc3[nH]2)c1 (stereo not given)	none (no result: MRP resist rev) | GALR2 agon conf 15.2 | BLA activ ctr 29.4
CCOC(=O)c1c(C)n(C)c2ccc(OCC(O)CN3C(=O)c4ccccc4S3(=O)=O)cc12 (stereo not given)	none (no result: MRP resist rev) | GALR2 agon conf inactive | BLA activ ctr inactive
